Structures are written as SMILES. Active and inactive are the calls of the source. How the calls were made is not given here. A value given as a limit tells only on which side of the number the result lay.
Potency means the concentration at half of the fitted maximal effect.

This assay concerns HIV-1 nucleocapsid protein NCp7 (binding to TG oligonucleotide). In words: HIV Nucleocapsid (AID 346).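 Further: potency is for inhibitors that block NC binding and lower polarization.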 The settings on record: HIV-1 NC / fluorescein-TGTGTGTG probe, fluorescence polarization. The procedure, abridged: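 HIV-1 NC (100 nM) binding to fluorescein-labelled ssDNA TG4xF (10 nM) in Hepes pH 7.5, 250mM NaCl, 1uM ZnCl2, TCEP and 2-mercaptoethanol; compounds pin-transferred, 1 hr room temperature, fluorescence polarization read on CCD imager.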
A general note: Fluorescence polarisation rises when a labelled molecule tumbles more slowly, as on binding a larger partner.
For `Cc1cnc(CNc2ncncc2-c2cccnc2)cn1`, the Potency was > 20 µM (inactive).

For the compound `O=C(Nc1cccc(F)c1)N1CCCC2(CCN(C(=O)c3csnn3)CC2)C1`, the Potency was > 20 µM (inactive).

On to `COc1cccc(-c2cncnc2NCCc2cnc[nH]2)c1`, for which the Potency is > 20 µM (inactive).

Turning to `COc1ccccc1-c1nc(N2CCN(C)CC2)c2ccccc2n1`, the Potency was > 20 µM (inactive).

Consider `CN(C)c1ccc(-c2nccc(NCc3ccccc3)n2)cc1`, for which the Potency is > 20 µM (inactive).

Consider `COc1ccccc1CN1CCC2(CC1)CCN(C(=O)c1c(C)noc1C)CC2`, for which the Potency is > 20 µM (inactive).

Regarding `COc1ccc2[nH]cc(CCNc3ncncc3-c3cccc(C#N)c3)c2c1`, the Potency was > 20 µM (inactive).

On to `N#Cc1cccc(-c2nccc(NCc3cccs3)n2)c1`, for which the Potency was > 20 µM (inactive).

On to `COc1ccc(Oc2ncc3nc(-c4cc(F)cc(F)c4)c(=O)n(C[C@H]4CCCO4)c3n2)cc1`, for which the Potency is > 20 µM (inactive).

Regarding `COc1cccc(-c2cncnc2NCc2cccs2)c1`, the Potency was > 20 µM (inactive).

As for `COc1ccc2[nH]cc(CCNc3cc(-c4ccccc4CN(C)C)ncn3)c2c1`, the Potency was > 20 µM (inactive).

In the case of `Cc1cccc(CNc2ccnc(-c3ccc(N(C)C)cc3)n2)c1`, the Potency is > 20 µM (inactive).

`COCCn1c(=O)c(-c2ccccc2)nc2cnc(OC)nc21`: the Potency was > 20 µM (inactive).

In the case of `COc1ncc2nc(-c3cccs3)c(=O)n(CCc3ccccc3)c2n1`, the Potency was > 20 µM (inactive).

For `COCCn1c(=O)cnc2cnc(Oc3cccc(Cl)c3)nc21`, the Potency is > 20 µM (inactive).

On to `CN1CCN(c2ncc3nc(-c4cn(C)c5ccccc45)c(=O)n(-c4ccccc4)c3n2)CC1`, for which the Potency was > 4 µM (inactive).

Take `c1ccc(CNc2ncnc3ccc(-c4cccnc4)cc23)cc1`: the Potency was > 20 µM (inactive).

Consider `COc1cccc(Cn2c(=O)c(-c3ccccc3)nc3cnc(OC)nc32)c1`, for which the Potency was > 20 µM (inactive).

With `CN(C)c1ccc(-c2ccc3ncnc(NC4CC4)c3c2)cc1`, the Potency is > 20 µM (inactive).

As to `O=c1c(-c2ccc(Cl)cc2)nc2cncnc2n1Cc1ccccc1`, the Potency is > 20 µM (inactive).

On to `N#Cc1cccc(-c2cncnc2NCc2cccnc2)c1`, for which the Potency is > 20 µM (inactive).

Turning to `FC(F)(F)c1ccccc1-c1ccc2ncnc(NCc3cccs3)c2c1`, the Potency was > 20 µM (inactive).

Regarding `O=c1cnc2cncnc2n1Cc1ccccc1Cl`, the Potency was > 20 µM (inactive).

`Cn1cc(-c2nc3cnc(Oc4cccc(Cl)c4)nc3n(C3CC3)c2=O)c2ccccc21`: the Potency is > 20 µM (inactive).

`COc1cccc(Cn2c(=O)cnc3cnc(N(C)C)nc32)c1`: the Potency is > 20 µM (inactive).

Take `CC(=O)NCCNc1ncnc2ccc(-c3ccccc3C)cc12`: the Potency was > 20 µM (inactive).

Take `COc1ccc(-c2nc3cnc(Oc4cccc(Cl)c4)nc3n(CCC#N)c2=O)cc1`: the Potency was > 20 µM (inactive).

For the compound `COC(=O)N1CCC2(CCCN(C(=O)Nc3cccc(F)c3)C2)CC1`, the Potency was > 20 µM (inactive).

As to `COc1ncc2nc(-c3cn(C)c4ccccc34)c(=O)n(-c3ccccc3)c2n1`, the Potency is > 20 µM (inactive).

For `COc1cccc(Cn2c(=O)c(-c3cccc(C#N)c3)nc3cnc(N4CCOCC4)nc32)c1`, the Potency was > 20 µM (inactive).

`O=c1cnc2cnc(N3CCNCC3)nc2n1Cc1ccc(F)cc1`: the Potency was > 20 µM (inactive).

`COc1ccc(Oc2ncc3nc(-c4ccc(F)cc4)c(=O)n(CCC#N)c3n2)cc1`: the Potency is > 20 µM (inactive).

For `COc1ccc2[nH]cc(CCNc3ncnc4ccc(-c5cccc(C#N)c5)cc34)c2c1`, the Potency is > 20 µM (inactive).

For `Cc1cnc(CNc2ncncc2-c2ccccc2CN(C)C)cn1`, the Potency is > 20 µM (inactive).

As for `COc1ccc(C(=O)N2CCC3(CC2)CCN(c2ncccn2)CC3)cc1`, the Potency was > 20 µM (inactive).

Turning to `COc1ccc(NC(=O)N2CC[C@@]3(CCCN(S(C)(=O)=O)C3)C2)cc1`, the Potency is > 20 µM (inactive).

Regarding `c1cncc(CNc2ccnc(-c3cccnc3)n2)c1`, the Potency was > 20 µM (inactive).

As for `Cn1cccc1C(=O)N1CCC2(CC1)CN(c1ccccn1)C2`, the Potency was > 20 µM (inactive).

As for `COc1cccc(Cn2c(=O)c(-c3cccc(C#N)c3)nc3cnc(N4CCN(C)CC4)nc32)c1`, the Potency is > 20 µM (inactive).

As for `COc1ccc(NC(=O)N2CCC3(CC2)CCN(C(=O)c2csnn2)CC3)cc1`, the Potency is > 20 µM (inactive).

(Values after PubChem BioAssay (NCATS).)
